Measurements as given in PubChem BioAssay (NCATS).
Values joined by “and” are separate entries in the source; they are usually repeats but may differ in a detail not shown here. Identical values can stand only once. Records with an inconclusive call do not appear. Active and inactive are the calls of the source. Unless noted, calls come from the whole dose curve; as a rule, active = well fitted curve in the direction sought with a large enough effect; inconclusive = small, poorly fitted or top-dose-only effect, or another doubt; inactive = no such curve, though single readings can be large; an effect the other way counts as inactive or inconclusive.

Assays:
[1] = Cell Viability - BJ (AID 421; calls by dose curve;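 note: potency is the fitted concentration of half-maximal effect; cells exposed to compound for 40 hours at 37 °C before readout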); conditions: BJ fibroblast viability, qHTS
Summary of the method: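 Normal human BJ foreskin fibroblasts, 1500/well in complete medium, treated 40 hr at 37 °C. Cellular ATP by CellTiter-Glo luminescence; normalized to DMSO and 100 uM tamoxifen, AC50 from Hill fit.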

[2] = Cell Viability - Jurkat (AID 426;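 active = dose-dependent loss of cell ATP signal giving a full or clear fitted curve, ranked by lower potency value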; note: potency is the fitted concentration of half-maximal effect); conditions: qHTS
Summary of the method: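 Luminescent ATP read-out (CellTiter-Glo, 20 min at room temperature) after 40 hr compound exposure at 37 °C of Jurkat E6-1 cells, 5000/well. Decreased ATP taken as cytotoxicity; AC50 from standard Hill equation.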

[3] = Cell Viability - Hek293 (AID 427;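 active = compounds whose dose-response curve shows a full or clear partial loss of cell viability, called from curve shape rather than a numeric limit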;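 note: potency is the fitted concentration of half-maximal effect; cells exposed to compound for 40 hours at 37 °C before reading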); conditions: qHTS
Summary of the method: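 HEK293 cells in complete medium were exposed to compound for 40 hr at 37 °C, then cellular ATP was read by CellTiter-Glo luminescence. Data were normalized to DMSO (basal) and 100 uM tamoxifen (100% inhibition), and AC50 came from Hill fits.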

[4] = Cell Viability - HepG2 (AID 433; calls by dose curve;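 note: potency is the fitted concentration of half-maximal effect; potency for ATP loss meaning cytotoxicity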); conditions: qHTS
Summary of the method: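 Cytotoxicity read as ATP loss (CellTiter-Glo luminescence) after 40 hr compound exposure of HepG2, 1500 cells/well, 37 °C. AC50 by Hill equation; 0% set by DMSO, 100% inhibition by 100 uM tamoxifen.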

[5] = Cell Viability - MRC5 (AID 434; calls by dose curve;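 note: potency is the fitted concentration of half-maximal effect; potency reflects cytotoxicity seen as loss of intracellular ATP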); conditions: MRC5 lung fibroblast viability, qHTS
Summary of the method: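 Decrease in intracellular ATP, quantified by luciferase light output, reflects compound toxicity toward MRC5 cells exposed for 40 hr in complete culture medium. Concentration-response curves, scaled between DMSO and 100 uM tamoxifen, gave AC50 values.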

[6] = Cell Viability - SK-N-SH (AID 435; calls by dose curve; note: potency is the fitted concentration of half-maximal effect); conditions: SK-N-SH neuroblastoma cell viability qHTS
Summary of the method: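 qHTS cytotoxicity: CellTiter-Glo ATP luminescence after 40 h compound exposure of human neuroblastoma SK-N-SH cells at 37 °C. AC50 derived by Hill-equation fitting, with DMSO as basal and 100 uM tamoxifen as full inhibition.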

[7] = Cellular Toxicity (caspase-3) HepG2 (AID 654); conditions: HepG2 caspase-3 activation, luminescence, 0% = DMSO only, 100% = tamoxifen; series mostly up to 92.2 µM;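 note: cells exposed to compound for 16 hours before reading; 0% = DMSO alone and 100% = caspase signal from 100 µM tamoxifen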
Summary of the method: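 Luminescent Caspase-Glo 3/7 readout after 16 hr compound exposure of human hepatocellular carcinoma HepG2 cells at 37 °C; qHTS concentration-response, normalized DMSO = 0%, 100 uM tamoxifen = 100%; AC50 by standard Hill equation.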

[8] = Cellular Toxicity (caspase-3) BJ (AID 658); conditions: BJ fibroblasts, luminescence, normalized: DMSO 0%, staurosporine 100%; series mostly up to 91.7 µM
Summary of the method: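 Plated BJ cells (1000/well) rested 5 hr, received compound for 16 hr at 37 °C, then Caspase-Glo 3/7 reagent for 1 hr at room temperature before luminescence reading.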

[9] = Cellular Toxicity (caspase-3) MRC-5 (AID 659); conditions: MRC-5 cells, luminescence, normalized: DMSO 0%, 10 µM staurosporine 100%; series mostly up to 91.7 µM
Summary of the method: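 Apoptosis readout in MRC-5 cells: luciferase light generated after caspase 3/7 cleaves a peptide-aminoluciferin substrate, measured post 16 hr compound incubation at 37 °C.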

[10] = Cellular Toxicity (caspase-3) Hek293 (AID 664); conditions: HEK293 caspase-3 activation, DMSO = 0%, 100 µM tamoxifen = 100%; at 92.2 µM (top of the series);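 note: cells exposed to compound for 16 h at 37 °C before readout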
Summary of the method: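 Luminescent Caspase-Glo 3/7 readout (aminoluciferin release) in HEK293 cells after 16 h compound treatment, 37 °C. Normalization: DMSO = basal, 100 uM tamoxifen = 100% stimulation. Concentration-response fitted with standard Hill equation for AC50.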

[11] = Cellular Toxicity (caspase-3) N2a (AID 665); conditions: N2a cells, luminescence, normalized: DMSO 0%, 10 µM staurosporine 100%; series mostly up to 92.2 µM;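 note: compound exposure lasted 16 h at 37 °C before readout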
Summary of the method: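 Luminescent Caspase-Glo 3/7 readout in N2a mouse neuroblastoma cells after 16 h compound exposure at 37 °C. Signal scaled to DMSO (basal) and 10 uM staurosporine (100%). Concentration-response fitted with Hill equation for AC50.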

[12] = Cellular Toxicity (caspase-3) NIH 3T3 (AID 666); conditions: NIH 3T3 caspase-3 activation, apoptosis/toxicity; series mostly up to 92.2 µM;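 note: 0% = DMSO basal and 100% = 100 µM tamoxifen stimulation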
Summary of the method: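 NIH 3T3, 1000 cells/well, 5 hr settle then 16 hr compound at 37°C; Caspase-Glo 3/7, 20 min RT, luminescence. DMSO = basal, 100 uM tamoxifen = 100%. Hill-equation AC50, qHTS.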

[13] = MultiTox-Fluor Cytotoxicity Assay - LYMP1-001 - Dead Cells (AID 946); conditions: LYMP1-001 lymphoblastoid cells, dead-cell protease fluorescence; series mostly up to 92.2 µM;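 note: 0% = DMSO and 100% = tetraoctylammonium bromide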
Summary of the method: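 LYMP1-001 lymphoblastoid cells (2500/well) treated 16 h at 37 C. Dead-cell protease cleavage of bis-AAF-R110 read at Ex/Em 485/520. Normalized to DMSO and 15 uM tetraoctylammonium bromide; AC50 from Hill fits.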

[14] = MultiTox-Fluor Cytotoxicity Assay - LYMP1-002 - Live Cells (AID 955); conditions: LYMP1-002 lymphoblastoid live-cell protease fluorescence viability; series mostly up to 46.1 µM; note: % is set by controls: 0 for no effect and ±100 for the full control effect
Summary of the method: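 LYMP1-002 lymphoblastoid cells; 2500 cells/well; 16 hr compound exposure, 37 C; MultiTox-Fluor reagent 60 min RT; live-cell fluorescence Ex/Em=405/510; qHTS concentration-response, Hill-equation AC50; tetraoctylammonium bromide positive control.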

[15] = MultiTox-Fluor Cytotoxicity Assay - LYMP1-003 - Dead Cells (AID 961); conditions: LYMP1-003 lymphoblastoid cells, dead-cell protease fluorescence; series mostly up to 92.2 µM;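 note: 0% = DMSO and 100% = tetraoctylammonium bromide; nearly all actives have a fitted effect of over 70% in size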
Summary of the method: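 LYMP1-003 human lymphoblastoid cells (2500/well) exposed to compound 16 h at 37 C in complete medium; dead-cell protease read with bis-AAF-R110 fluorescence (Ex/Em 485/520) after 60 min at room temperature. Normalized to DMSO and 15 uM tetraoctylammonium bromide; AC50 from Hill fit.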

[16] = Cell Viability - LYMP2-008 (AID 980); conditions: LYMP2-008 lymphoblastoid cell viability, qHTS; series mostly up to 92.2 µM; note: % is set by controls: 0 for no effect and ±100 for the full control effect; nearly all actives have a fitted effect of over 60% in size
Summary of the method: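 Luminescent ATP read-out (CellTiter-Glo, 30 min RT) after 24 hr compound exposure at 37 C of human lymphoblastoid cells in complete medium. Decrease in ATP taken as cytotoxicity; AC50 derived by standard Hill fit of qHTS concentration-response data.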

[17] = Cell Viability - LYMP1-002 - Assay at 24 hr (AID 993); conditions: LYMP1-002 lymphoblastoid cells viability; series mostly up to 92.2 µM; note: % is set by controls: 0 for no effect and ±100 for the full control effect
Summary of the method: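 CellTiter-Glo luminescence (intracellular ATP) after 24 h compound exposure, 37 C, in LYMP1-002 human lymphoblastoid cells; decreased ATP taken as cytotoxicity. AC50 from standard Hill fit of concentration-response curves.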

[18] = qHTS Assay for Identification of Small Molecule Inducers of Hypoxia Response (AID 2120; active = well fitted curve in the direction sought with a large enough effect in the signal ratio, with a control signal flat, not every such curve was filed as active; the % refers to the signal ratio; note: 0% is about no effect); conditions: hypoxia response reporter cells, beta-lactamase ratio readout; series mostly up to 104 µM
Summary of the method: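 Read-out: CCF4 FRET emission ratio 460nm/530nm (excitation 405nm), converted to %Activity, with AC50 fitted across a compound titration. ME-180 cells carried an HRE-driven beta-lactamase reporter; compound exposure 17 h, 37 degrees C.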

[19] = biological target: Peroxisome proliferator-activated receptor alpha (Homo sapiens) (UniProt Q07869); assay: qHTS assay for small molecule agonists of the peroxisome proliferator-activated receptor alpha (PPARalpha) signaling pathway (AID 651778); conditions: PathHunter PPARalpha complementation, chemiluminescence, 6 h; active compounds read high; note: % of control where 0% means no effect
Summary of the method: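 Cells plated at 2,000/well and held overnight at 37 C, 5% CO2, then compound added by pin tool for 6 hr; after PathHunter detection reagent and 60 min at room temperature, chemiluminescence from enzyme complementation was read.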

[20] = qHTS assay for cell viability of the p53RE-bla HCT-116 cell line (AID 743292); conditions: p53RE-bla HCT-116 viability, ATP luminescence, 16 h; series mostly up to 95 µM; note: % is set by controls: 0 for no effect and ±100 for the full control effect; nearly all actives have a fitted effect of over 55% in size
Summary of the method: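 Quantitative high-throughput format: compounds in DMSO were pinned onto p53RE-bla HCT-116 cells (4,000/well) and incubated 16 h at 37 C. Total intracellular ATP, read by CellTiter-Glo luminescence, reflects viable cell number.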

Sequence of Peroxisome proliferator-activated receptor alpha (Homo sapiens) (Q07869 whole entry, looked up): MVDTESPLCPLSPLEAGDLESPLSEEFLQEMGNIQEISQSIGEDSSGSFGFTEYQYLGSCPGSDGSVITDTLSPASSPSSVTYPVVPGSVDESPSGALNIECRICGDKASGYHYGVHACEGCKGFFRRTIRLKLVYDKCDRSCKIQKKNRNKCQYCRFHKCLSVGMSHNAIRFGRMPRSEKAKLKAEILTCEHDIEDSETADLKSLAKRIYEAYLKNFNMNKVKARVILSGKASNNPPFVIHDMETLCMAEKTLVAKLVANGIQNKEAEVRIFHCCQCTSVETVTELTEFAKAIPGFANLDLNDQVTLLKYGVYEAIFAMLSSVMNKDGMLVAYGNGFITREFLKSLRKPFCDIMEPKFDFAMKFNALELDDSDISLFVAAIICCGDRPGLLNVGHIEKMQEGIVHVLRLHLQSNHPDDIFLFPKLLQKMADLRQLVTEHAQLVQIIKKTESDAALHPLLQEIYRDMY

ClCC(Cl)CCl
inactive: Potency [1] > 92 µM | Potency [2] > 92 µM | Potency [3] > 92 µM | Potency [4] > 92 µM | Potency [5] > 92 µM | Potency [6] > 92 µM | outcome [7] | outcome [8] | outcome [9] | caspase-3 activation [10] 1.26% | outcome [11] | Potency [12] | outcome [13] | outcome [14] | Potency [15] | Potency [16] | Potency [17] | Potency [18] | max response [19] -4.72% and -1.22% | Potency [20]

OCCOCCO
inactive: Potency [1] > 92 µM | Potency [2] > 92 µM | Potency [3] > 92 µM | Potency [4] > 92 µM | Potency [5] > 92 µM | Potency [6] > 92 µM | outcome [7] | outcome [8] | outcome [9] | caspase-3 activation [10] 3.16% | outcome [11] | Potency [12] | outcome [13] | outcome [14] | Potency [15] | Potency [16] | Potency [17] | Potency [18] | max response [19] -3.41% | Potency [20]

Cl/C=C\Cl
inactive: Potency [1] > 92 µM | Potency [2] > 92 µM | Potency [3] > 92 µM | Potency [4] > 92 µM | Potency [5] > 92 µM | Potency [6] > 92 µM | outcome [7] | outcome [8] | outcome [9] | caspase-3 activation [10] 0.708% | outcome [11] | Potency [12] | outcome [13] | outcome [14] | Potency [15] | Potency [16] | Potency [17] | Potency [18] | max response [19] -0.887% | Potency [20]

CCCBr
inactive: Potency [1] > 92 µM | Potency [2] > 92 µM | Potency [3] > 92 µM | Potency [4] > 92 µM | Potency [5] > 92 µM | Potency [6] > 92 µM | outcome [7] | outcome [8] | outcome [9] | caspase-3 activation [10] 2.6% | outcome [11] | Potency [12] | outcome [13] | outcome [14] | Potency [15] | Potency [16] | Potency [17] | Potency [18] | max response [19] -0.188% | Potency [20]

Clc1cccc2ccccc12
inactive: Potency [1] > 92 µM | Potency [2] > 92 µM | Potency [3] > 92 µM | Potency [4] > 92 µM | Potency [5] > 92 µM | Potency [6] > 92 µM | outcome [7] | outcome [8] | outcome [9] | caspase-3 activation [10] -0.708% | outcome [11] | Potency [12] | outcome [13] | outcome [14] | Potency [15] | Potency [16] | Potency [17] | Potency [18] | max response [19] -0.995% | Potency [20]

CC(C)CON=O
inactive: Potency [1] > 92 µM | Potency [2] > 92 µM | Potency [3] > 92 µM | Potency [4] > 92 µM | Potency [5] > 92 µM | Potency [6] > 92 µM | outcome [7] | outcome [8] | outcome [9] | caspase-3 activation [10] 0.719% | outcome [11] | Potency [12] | outcome [13] | outcome [14] | Potency [15] | Potency [16] | Potency [17] | Potency [18] | max response [19] -1.42% | Potency [20]

Nc1cc(Cl)ccc1Cl
inactive: Potency [1] > 92 µM | Potency [2] > 92 µM | Potency [3] > 92 µM | Potency [4] > 92 µM | Potency [5] > 92 µM | Potency [6] > 92 µM | outcome [7] | outcome [8] | outcome [9] | caspase-3 activation [10] -0.435% | outcome [11] | Potency [12] | outcome [13] | outcome [14] | Potency [15] | Potency [16] | Potency [17] | Potency [18] | max response [19] -1.24% | Potency [20]

Nc1cc(Cl)cc(C(=O)O)c1Cl
inactive: Potency [1] > 92 µM | Potency [2] > 92 µM | Potency [3] > 92 µM | Potency [4] > 92 µM | Potency [5] > 92 µM | Potency [6] > 92 µM | outcome [7] | outcome [8] | outcome [9] | caspase-3 activation [10] -1.19% | outcome [11] | Potency [12] | outcome [13] | outcome [14] | Potency [15] | Potency [16] | Potency [17] | Potency [18] | max response [19] 9.46% and -1.59% | Potency [20]

O=[N+]([O-])c1ccccc1O
inactive: Potency [1] > 92 µM | Potency [2] > 92 µM | Potency [3] > 92 µM | Potency [4] > 92 µM | Potency [5] > 92 µM | Potency [6] > 92 µM | outcome [7] | outcome [8] | outcome [9] | caspase-3 activation [10] -0.522% | outcome [11] | Potency [12] | outcome [13] | outcome [14] | Potency [15] | Potency [16] | Potency [17] | Potency [18] | max response [19] -0.691% | Potency [20]

ClCCCCl
inactive: Potency [1] > 92 µM | Potency [2] > 92 µM | Potency [3] > 92 µM | Potency [4] > 92 µM | Potency [5] > 92 µM | Potency [6] > 92 µM | outcome [7] | outcome [8] | outcome [9] | caspase-3 activation [10] -1.63% | outcome [11] | Potency [12] | outcome [13] | outcome [14] | Potency [15] | Potency [16] | Potency [17] | Potency [18] | max response [19] -2.57% | Potency [20]

Cc1ccc(N)cc1Cl
inactive: Potency [1] > 92 µM | Potency [2] > 92 µM | Potency [3] > 92 µM | Potency [4] > 92 µM | Potency [5] > 92 µM | Potency [6] > 92 µM | outcome [7] | outcome [8] | outcome [9] | caspase-3 activation [10] 0.465% | outcome [11] | Potency [12] | outcome [13] | outcome [14] | Potency [15] | Potency [16] | Potency [17] | Potency [18] | max response [19] 3.75% | Potency [20]
